Among the test systems are NCI-H23 lung; NCI-H226 lung; HOP-62 NSCLC; NCI-H460 lung; NCI-H522 lung; A549/ATCC NSCLC; 786-0 renal; COLO 205 colon; DU-145 prostate; K-562 leukemia; MDA-MB-231 breast; RXF 393 renal; SF-268 CNS; SF-295 CNS; SF-539 CNS; UACC-257 melanoma; M14 melanoma; HOP-92 NSCLC; MALME-3M melanoma.
Common to all, as to assay: NCI-60 one-dose screen, 48 h (100 = growth as untreated, 0 = no growth, -100 = all killed)
Settings in all cases: 10 µM

Molecules are shown by their SMILES. This is part of a sample that, as a whole, favours compounds with a hit. Of some 83,000 tested, about 20% had one in any assay.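 A percent growth of 40 corresponds to 60% growth inhibition; 0 means no net growth; -100 means all cells died. Active threshold: below 10.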 Values without a mark were called inactive. The source made the active and inactive calls.

In the case of `Nc1ncc(-c2cnn(C3CCNCC3)c2)cc1-c1nc2ccccc2o1`, the growth is 20.2% with NCI-H23 lung; 15.8% in the assay on NCI-H226 lung; 24.3% in the assay on HOP-62 NSCLC; -0.928% (active) in the assay with NCI-H460 lung; 19.7% with NCI-H522 lung; 7.74% (active) in the assay on A549/ATCC NSCLC. The growth in the assay with 786-0 renal was 19.5%; in the assay on COLO 205 colon, -73.7% (active); in the assay with DU-145 prostate, 15.2%; in the assay on K-562 leukemia, -60% (active); in the assay on MDA-MB-231 breast it was 27.1%; in the assay with RXF 393 renal, -29.5% (active). For the same compound, the growth in the assay with SF-268 CNS was -0.542% (active); in the assay on SF-295 CNS, 94.5%; in the assay on SF-539 CNS, -33.8% (active); with UACC-257 melanoma, -82% (active); in the assay on M14 melanoma it was -88.7% (active).
Regarding `CSc1nc2c(c(=O)n1C)CN(Cc1ccccc1)C(=O)CN2`, the growth is 93.5% in the assay with NCI-H23 lung; 96% in the assay on NCI-H226 lung; 82.7% in the assay on HOP-62 NSCLC; 106% with NCI-H460 lung; 79.6% in the assay on NCI-H522 lung; 91% in the assay with A549/ATCC NSCLC. Moreover, the growth was 91.9% in the assay with 786-0 renal; 113% in the assay with COLO 205 colon; 109% with DU-145 prostate; 85.2% in the assay with K-562 leukemia; 96.8% in the assay on MDA-MB-231 breast; 75.2% with RXF 393 renal. Further, the growth was 104% in the assay on SF-268 CNS; 103% in the assay with SF-295 CNS; 91.1% in the assay with SF-539 CNS; 86.9% with UACC-257 melanoma; 88.6% with M14 melanoma.
In the case of `O=C(c1ccccc1)N(C(=O)c1ccccc1)N1CCCC1`, the growth in the assay on NCI-H23 lung is 96.4%; with NCI-H226 lung it was 92.7%; in the assay with HOP-62 NSCLC, 104%; in the assay with NCI-H460 lung, 106%; in the assay on 786-0 renal it was 110%; with COLO 205 colon, 110%. In addition, the growth in the assay with DU-145 prostate was 113%; in the assay with K-562 leukemia, 101%; with MDA-MB-231 breast it was 117%; with RXF 393 renal, 110%; in the assay with SF-268 CNS, 98.7%; with SF-295 CNS, 104%. Moreover, the figures for the growth in the assay with SF-539 CNS and with M14 melanoma were 99.9% and 102%, respectively.
`Cc1ccc(NC(=O)N2CCCCC2)cc1[N+](=O)[O-]`: the growth in the assay with NCI-H23 lung was 91.1%; in the assay on NCI-H226 lung, 94.9%; in the assay on HOP-62 NSCLC, 84.2%; in the assay with NCI-H460 lung it was 108%; with NCI-H522 lung, -29.1% (active); in the assay with A549/ATCC NSCLC it was 39.5%. Moreover, the growth in the assay on 786-0 renal was 102%; in the assay with COLO 205 colon it was 99.4%; in the assay with DU-145 prostate it was 108%; in the assay with K-562 leukemia, 106%; in the assay on MDA-MB-231 breast it was 95.5%; in the assay with RXF 393 renal it was 106%. Moreover, the growth in the assay with SF-268 CNS was 81.1%; with SF-539 CNS, 92.6%; with UACC-257 melanoma, -0.113% (active); with M14 melanoma, 90.8%.
With `OC[C@H]1OC([S-])[C@H](O)[C@@H](O)[C@@H]1O.[Au+]` (some centres not stated), the growth with NCI-H23 lung was 77.2%; in the assay with NCI-H226 lung, 103%; in the assay on NCI-H460 lung it was 110%; in the assay with HOP-92 NSCLC, 75.6%; with A549/ATCC NSCLC it was 95.7%; in the assay with 786-0 renal, 87.3%. For the same compound, the growth in the assay with COLO 205 colon was 114%; in the assay on DU-145 prostate, 111%; with MALME-3M melanoma, 137%; in the assay with MDA-MB-231 breast it was 70%; in the assay with RXF 393 renal it was 93.2%; in the assay with SF-268 CNS, 88.2%. Moreover, the growth with SF-295 CNS is 113%; in the assay on SF-539 CNS it was 84.3%; with UACC-257 melanoma, 90%; in the assay with M14 melanoma, 81.6%.
Consider `C/C(=C/CCC(C)[C@@H]1CC[C@]2(C)C3=C(CC[C@@]12C)[C@@]1(C)CCC(=O)C(C)(C)[C@@H]1CC3)C(=O)O` (some centres not stated), for which the growth with NCI-H23 lung is -78.3% (active); in the assay with NCI-H226 lung it was -47.3% (active); in the assay on NCI-H460 lung, -80.7% (active); in the assay with HOP-92 NSCLC, -93.3% (active); with NCI-H522 lung, -69% (active); with A549/ATCC NSCLC it was -56.2% (active). Moreover, the growth in the assay with 786-0 renal is -92% (active); in the assay on COLO 205 colon, -91% (active); with DU-145 prostate it was -92.3% (active); in the assay on K-562 leukemia, -16.1% (active); in the assay on MALME-3M melanoma it was -88.9% (active); in the assay on MDA-MB-231 breast, -76.8% (active). The growth in the assay on RXF 393 renal is -90.2% (active); with SF-268 CNS, -92.2% (active); with SF-295 CNS it was -90.5% (active); in the assay on SF-539 CNS, -76% (active); with UACC-257 melanoma, -57.5% (active); with M14 melanoma, -76.8% (active).
As for `COc1ccccc1-n1c(-c2sc(NC(C)=O)nc2C)n[nH]c1=S`, the growth with NCI-H23 lung is 101%; in the assay with NCI-H226 lung, 106%; in the assay on NCI-H460 lung it was 110%; in the assay on HOP-92 NSCLC, 105%; in the assay with NCI-H522 lung, 102%; in the assay on A549/ATCC NSCLC, 104%. Also, the growth with 786-0 renal is 106%; in the assay with COLO 205 colon, 116%; with DU-145 prostate, 119%; in the assay with K-562 leukemia, 101%; with MALME-3M melanoma, 104%; in the assay on MDA-MB-231 breast it was 106%. The growth with RXF 393 renal is 107%; in the assay with SF-268 CNS it was 94.9%; in the assay on SF-295 CNS, 83.2%; in the assay with SF-539 CNS, 103%; in the assay with UACC-257 melanoma, 114%; with M14 melanoma, 98.8%.
Consider `COc1ccc(/C(=N\N)C(=O)c2ccccc2)cc1` (tested in a mixture with another compound), for which the growth in the assay on NCI-H23 lung is 96.8%; in the assay with NCI-H226 lung it was 95.6%; with HOP-62 NSCLC it was 100%; in the assay on HOP-92 NSCLC it was 82.7%; with NCI-H522 lung it was 72.7%; in the assay with A549/ATCC NSCLC, 90.4%. Moreover, the growth in the assay with 786-0 renal is 105%; in the assay with COLO 205 colon, 110%; in the assay on DU-145 prostate, 108%; in the assay on K-562 leukemia it was 101%; in the assay with MALME-3M melanoma, 106%; in the assay on MDA-MB-231 breast it was 102%. Also, the growth in the assay on RXF 393 renal is 96.9%; with SF-268 CNS it was 96.2%; with SF-295 CNS it was 89%; in the assay with SF-539 CNS it was 114%; in the assay on UACC-257 melanoma it was 90.8%; in the assay with M14 melanoma, 124%.
For `CC(=O)Nc1ccc(S(=O)(=O)c2ccnc3cc(Cl)ccc23)cc1`, the growth in the assay with NCI-H23 lung is 68.2%; with NCI-H226 lung, 78.1%; with HOP-62 NSCLC, 99.1%; with HOP-92 NSCLC, 99.8%; with NCI-H522 lung, 28.1%; with A549/ATCC NSCLC it was 85.3%. Besides, the growth with 786-0 renal is 125%; in the assay with COLO 205 colon, 95.3%; in the assay with DU-145 prostate, 53.7%; with K-562 leukemia, 78.9%; with MALME-3M melanoma, 66.5%; in the assay on MDA-MB-231 breast, 88.3%. Besides, the growth in the assay with RXF 393 renal is 66.7%; with SF-268 CNS, 82.8%; in the assay with SF-295 CNS, 97.2%; in the assay with SF-539 CNS, 99.5%; in the assay on UACC-257 melanoma, 64.4%; with M14 melanoma it was 95.3%.

The values are drawn from PubChem BioAssay (NCI).
